Compound activity (PubChem)
TbPYK inhibitor = blocks Trypanosoma brucei pyruvate kinase | Potency, µM (top dose mostly 76.8 µM), for inactives: at the highest dose activity, negative = inhibition, usual class: inhibitors | TbPYK enzyme, Kinase-Glo Plus ATP luminescence, 45 min | Q57TT1 | AID 624173 | actives 0.12% (n = 410,000); further: on the % scale 0 is the no-effect control and ±100 the full control effect; nearly all actives have a fitted effect of over 50% in size
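Enzyme and substrate buffer are dispensed first and compound is pin-transferred. ADP at 130 uM final then starts the reaction, which runs 45 min at room temperature. Detection reagent is added for 10 min before luminescence is imaged.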
LmPK inhibitor = LmPK (Leishmania mexicana) enzyme inhibition | Potency, µM (highest dose often 57.5 µM), for inactives: top-dose activity change, negative = inhibition, most hits filed as inhibitors | Q27686 | actives 0.37% (n = 290,000) | purified LmPK, Kinase-Glo ATP luminescence, 1 h | AID 1721; further: on the % scale 0 is the no-effect control and ±100 the full control effect
Target sequence (Q27686 whole entry, looked up): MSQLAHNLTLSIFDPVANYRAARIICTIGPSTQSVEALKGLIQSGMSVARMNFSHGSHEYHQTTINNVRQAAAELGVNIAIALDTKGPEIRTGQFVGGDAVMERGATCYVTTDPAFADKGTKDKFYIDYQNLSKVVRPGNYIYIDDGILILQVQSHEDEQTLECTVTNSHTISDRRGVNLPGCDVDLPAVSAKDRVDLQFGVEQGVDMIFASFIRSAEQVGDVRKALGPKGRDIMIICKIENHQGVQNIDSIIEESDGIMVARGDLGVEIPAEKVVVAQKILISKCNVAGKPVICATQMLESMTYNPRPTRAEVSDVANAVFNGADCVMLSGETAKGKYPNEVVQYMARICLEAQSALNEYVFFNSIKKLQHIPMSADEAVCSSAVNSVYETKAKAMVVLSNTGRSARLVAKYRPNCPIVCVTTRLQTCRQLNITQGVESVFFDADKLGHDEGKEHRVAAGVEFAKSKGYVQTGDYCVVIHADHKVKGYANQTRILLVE
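Purified LmPK (0.1 nM) with 0.5 mM PEP and 0.1 mM ADP in imidazole buffer pH 7.2 with MgCl2/KCl, 1 h at room temperature. ATP formed was read by luciferase luminescence and normalized to no-enzyme and uninhibited controls.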
RE007 growth inh = less growth of the S. pombe RE007 Vpr strain; S. pombe RE007 Vpr strain, BacTiter-Glo ATP luminescence, 24 h; Potency, µM (series often up to 92.2 µM), inactives show top-dose activity change, negative = less growth, usual class: inhibitors; actives 0.21% (n = 360,000); AID 651644; active means well fitted falling curve with a large enough effect; inconclusive means small, poorly fitted or top-dose-only effect; inactive means no such curve, though single readings can be large or run the other way; further: on the % scale 0 is the no-effect control and ±100 the full control effect; nearly all actives have a fitted effect of over 50% in size
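Fission yeast strain RE007, carrying one chromosomally integrated HIV-1 vpr copy, was seeded at OD 0.01 in PMG+AL medium with 23 nL pinned compound. After 24 h at 30 °C and 99% humidity, viability was read by BacTiter-Glo luminescence.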
FBPA Giardia inh = inhibitors of Giardia lamblia fructose-1,6-bisphosphate aldolase; A8B2U2; purified Giardia FBPA; Potency, µM (titrated, usually from 59.6 µM), without a hit: top-dose activity, negative = inhibition, usual class: inhibitors; actives 0.71% (n = 290,000); AID 2451; further: on the % scale 0 is the no-effect control and ±100 the full control effect; nearly all actives have a fitted effect of over 55% in size
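40 nM FBPA preincubated 10 min at RT with compound (up to 57.5 uM final), then substrate plus GAPDH/TPI/NAD/arsenate coupling and diaphorase/resazurin added. Fluorescence read after 20 min at RT, 525/598 nm.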
SARS PLP yeast = SARS-CoV PLP inhibition in yeast; S. cerevisiae expressing SARS-CoV PLpro, growth rescue; Potency, µM (titrated, usually from 32.9 µM), inactives show at the top dose activity, positive = growth rescue, usual class: activators; actives 0.19% (n = 330,000); AID 485353; calls by dose curve; further: 0% is about no effect; nearly all actives have a fitted effect of over 55% in size
Starred values were filed as active, the others as inactive; u = inconclusive; x = no result shown; [ ] = dose if it differs, or a comment. Shown are actives, neighbours in structure and some others; about 1.1% of the full set was active somewhere. Unless noted, the call rests on the fitted dose curve; in most records, active means well fitted curve in the direction sought with a large enough effect; inconclusive means small, poorly fitted or top-dose-only effect, or another doubt; inactive means no such curve, though single readings can be large; an effect the other way counts as inactive or inconclusive. Potency means the concentration at half of the fitted maximal effect.

SMILES | TbPYK inhibitor | LmPK inhibitor | RE007 growth inh | FBPA Giardia inh | SARS PLP yeast
CC(=O)Oc1ccccc1C(=O)C=Cc1cccc([N+](=O)[O-])c1 | 7% | x | 25µM* | x | x
O=c1ccn(-c2cccc(C(F)(F)F)c2)nc1-c1ccn(-c2ccccc2F)n1 | -7% | 8% | -4% | 16µM* | 7%
O=C(O)c1cc(-c2ccc(-c3ccc(F)cc3)o2)nc2ccccc12 | u | 0% | -13% | 20µM* | -2%
CS(=O)(=O)Nc1ccc(C(=O)Nc2ccccc2C(=O)N2CCCC2)cc1 | -1% | 3% | -16% | 7% | 16µM*
CC1=NN(C(=S)Nc2ccccc2)C(C)(C)C1 | -5% | 17% | -6% | -22% | 0%
CC(c1ccc(F)cc1)n1c(-c2ccc3ccccc3n2)n[nH]c1=S (stereo unspecified) | -13% | 11µM* | 9% | x | 1%
C=CCc1ccc(OC)cc1 | -3% | x | -2% | 0% | 0%
COc1cc2c(cc1OC)-c1n[nH]c(=S)n1C(C)(C)C2 | u | 18µM* | 4% | -10% | 1%
Cc1ccc(NC(=O)C(=O)NCC(c2ccc3c(c2)OCO3)N2CCN(C)CC2)c(C)c1 (stereo unspecified) | 2% | x | x | x | x
O=[N+]([O-])c1ccc(S(=O)(=O)c2cccc(C(F)(F)F)c2)nc1 | 2% | x | 40µM* | x | x
CCN1/C(=C(\O)c2ccccc2)C(=O)c2ccccc2S1(=O)=O | 3% | -3% | 40µM* | -3% | -12%
O=C(O/N=C1/CCCc2occc21)c1ccc(Cl)cc1Cl | -10% | -9% | -3% | -8% | -8%
CC(=O)NCCNc1nc2cc(-c3ccccc3CO)sc2c(=O)n1C | -5% | x | 28µM* | x | x
O=S(=O)(Nc1cccnc1)c1cccc(C(F)(F)F)c1 | 2% | 0% | -2% | 8% | 1%
COc1ccc([N+](=O)[O-])c(C=CC(=O)c2ccccn2)c1 | -2% | x | -23% | x | x
CC(=O)N1CCc2c(sc3c2c(=O)n(Cc2ccccc2)c(=O)n3CC(=O)NCC2CCCO2)C1 (stereo unspecified) | -1% | -7% | 15% | -4% | 1%
CCc1ccccc1N1CC(c2nc3ccccc3n2Cc2cccc(C)c2)CC1=O (stereo unspecified) | 1% | x | x | x | x
CCSC1(SCC)N=C(N)C2(C#N)C(c3ccccc3)NC3=C(CCC3)C12C#N (stereo unspecified) | -13% | 6% | u | -5% | -4%
CCn1c(-c2cccn(Cc3ccc(Cl)cc3Cl)c2=O)n[nH]c1=S | 5.6µM* | 11% | 21% | -5% | -1%
Cc1oc(-c2cccc(Br)c2)nc1Cn1c(SCc2cccc(F)c2)nc2cccnc21 | -4% | x | x | x | x
CCC1=Nc2cc(C(=O)NC3CCCC3)ccc2Sc2ccc(Cl)cc21 | -8% | x | x | x | x
CCOC(=O)Nc1ccc2c(c1)C(=NNC(N)=S)c1ccccc1-2 | 4% | x | 0% | x | x
CCOC(=O)[C@H](CCc1ccccc1)N[C@H]1CCCN2CCC[C@@H](C(=O)O)N2C1=O | 4% | x | x | x | x
O=C(CCN1CCCCC1)c1ccccc1 | -6% | 4% | -9% | 4% | 5%
O=C(NCCCN1CCN(c2ccccc2F)CC1)c1ccc2nc(N3CCCCC3)sc2c1 | -2% | x | x | x | x
SMILES | TbPYK inhibitor | LmPK inhibitor | RE007 growth inh | FBPA Giardia inh | SARS PLP yeast
Cn1c(/C=C/c2ccccc2)nc2ccccc21 | u | 5µM* | u | -27% | -5%
O=C(NCc1n[nH]c(=S)n1-c1cccc(Cl)c1)c1ccc(S(=O)(=O)N2CCCC2)cc1 | u | 0% | 13% | 1% | 8%
Cc1ccc(NCCC(=O)c2cccc([N+](=O)[O-])c2)c(C)c1 | -6% | 0% | 5.6µM* | 4% | -32%
Cc1ccc2c(c1)C(N1CCCC1=O)CC(c1ccco1)N2 (stereo unspecified) | u | 11µM* | u | u | -6%
Nc1ccccc1C(=O)/C=C/c1ccc2c(c1)OCO2 | 2% | 14µM* | u | 0% | -36%
COc1cc(/C=C(\C#N)C(=O)NCCc2ccccc2)cc(OC)c1O | -22% | 2% | 1% | u | -5%
Cc1cc(Cl)ccc1OCC(=O)N(Cc1ccco1)Cc1ccco1 | 0% | x | x | x | x
Cc1ccc2nc(NC(=O)CN3CCOCC3)sc2c1 | -3% | -2% | 6% | -5% | 1%
CCN(Cc1ccncc1)Cc1c(O)ccc2cc(Br)ccc12 | -13% | 1% | -18% | 8.9µM* | 2%
O=C(/C=C/c1ccc2c(c1)OCO2)Nc1cccnc1 | 0% | 22µM* | -17% | -10% | -2%
O=C(NNC(=O)c1csc(-c2cccs2)n1)c1ccc(Cl)cc1 | 1% | x | -26% | x | x
S=c1[nH]nc([C@@H]2C[C@H]2c2ccccc2)n1-c1ccccc1Cl | 5µM* | 13µM* | 29% | -1% | 1%
Cc1ccc2ccc(C(Nc3cccc(C(F)(F)F)c3)c3cccnc3)c(O)c2n1 (stereo unspecified) | 3% | 8% | -1% | -1% | 10µM*
CO/N=C(\C(=O)N[C@@H]1C(=O)N2C(C(=O)[O-])=C(C[n+]3cccc4c3CCCC4)CS[C@H]12)c1csc(N)n1 | -14% | x | x | x | x
O=C(C1CCN(C2CC(=O)N(c3ccc(Cl)cc3)C2=O)CC1)N1CCOCC1 (stereo unspecified) | -9% | -3% | 13µM* | 0% | -36%
CCc1nnc(N/N=C/c2cc(Br)c(O)cc2O)n1N | 3% | -4% | -22% | u | -6%
C=CC(C1=CC(=O)C(OC)=CC1=O)c1ccccc1 (stereo unspecified) | x | x | x | 20µM* | x
COC(=O)C(N)Cc1ccc(O)c(O)c1 (stereo unspecified) | -3% | 1% | -8% | u | 1%
CN(C(=S)Nc1ccc(Oc2ccccc2)cc1)c1ccc(O)cc1 | -23% | 2% | 4% | 1.4µM* | -21%
CC(C)CC(NC(=O)CNC(=O)C(Cc1ccc(O)cc1)NC(=O)C(CO)NC(=O)C(Cc1c[nH]c2ccccc12)NC(=O)C(Cc1cnc[nH]1)NC(=O)C1CCC(=O)N1)C(=O)NC(CCCN=C(N)N)C(=O)N1CCCC1C(=O)NCC(N)=O (stereo unspecified) | 1% | x | x | x | x
O=C1c2ccccc2C(=O)N1CCSc1ncn[nH]1 | 0% | -3% | -1% | -20% | 0%
N/C(=N\OC(=O)c1ccc(Cl)cc1)c1[nH]ncc1Br | u | 10µM* | u | 0% | -1%
Cc1cc(C)c(S(=O)(=O)Nc2ccc[nH]c2=O)c(C)c1 | -14% | 5% | 18% | 5.6µM* | 1%
